Measured values from PubChem BioAssay (Tox21).
Values without a mark were called inactive. The source made the active and inactive calls. The call rests on the fitted dose curve; in most records, active means well fitted curve in the direction sought with a large enough effect in the repeat runs; inconclusive means weak or mixed curves; inactive means flat fitted curve, though single readings scatter.

Assay: qHTS assay to test for compound auto fluorescence at 535 nm (green) in HEK293 cells (AID 720680)
Details: green autofluorescence 485/535 nm; series mostly up to 91.3 µM; fluorescence, % of fluorescein: at the top concentration
Description: U.S. Tox21 Program National Center for Advancing Translational Sciences [NCATS] NIH Chemical Genomics Center [NCGC] U.S. Environmental Protection Agency [EPA] National Institutes of Environmental Health Sciences [NIEHS] National Toxicology Program [NTP] U.S. Food and Drug Administration [FDA] Tox21 Assay Overview: Compound auto fluorescence often interferes with screening of the compound library against various biological targets and signaling pathways. Some of these compounds may have fluorophoric properties. Such properties may interfere with the assay outputs resulting in false positives and/or negatives. To decrease such complications and ensure the compound activities are relevant in terms of biological response, the Tox21 10K compound library was screened for auto fluorescence. From the fluorophores used as reporter signals in our screening assays, the auto fluorescence equivalencies of compounds against three fluorophores have been evaluated: Triamterene, Fluorescein and Rose Bengal sodium for blue, green and red fluorescence, respectively. The fluorescence intensities were measured using Excitation/Emission wavelengths at 405/460nm, 485/535nm and 540/590nm for blue, green and red labels, respectively. This assay includes the green fluorescence data.
Tox21 Assay Protocol Summary: 2,000 HEK293 cells in 5 uL of culture medium containing 10% dialyzed FBS per well were dispensed into black wall/clear bottom 1536-well plates using a Multidrop Combi Dispenser (Thermo Scientific). The assay plates were incubated for 4-5 hr at 37C to allow cell attachment to the well bottom, followed by the transfer of 23 nL compound or DMSO vehicle by a pintool work station (Kalypsys, San Diego, CA). After the assay plates were incubated overnight at 37C and 5% CO2, fluorescence intensities in the assay plates were measured by an Envision (PerkinElmer, Shelton, CT) plate reader using three labels for measuring blue, green and red fluorescence at […] 460, 535 and 590nm respectively.
On the % scale 0 is the no-effect control and ±100 the full control effect.

**Q.** Which “fluorescence, % of fluorescein” value does the source give for `CCN(CC)CCNc1ccc(CO)c2sc3ccccc3c(=O)c12` here?
**A.** -0.145% [at 46 µM]

**Q.** For `CCC(C)c1cc([N+](=O)[O-])cc([N+](=O)[O-])c1OC(=O)OC(C)C` (stereo not given), which “fluorescence, % of fluorescein” value is on record?
**A.** -0.0555%

**Q.** Which “fluorescence, % of fluorescein” value does the source give for `CC1=C(/C=C/C(C)=C/C=C/C(C)=C\C=O)C(C)(C)CCC1` here?
**A.** 0.224%

**Q.** With `C=C(C)C(=O)OCCC[Si](Cl)(Cl)Cl` as the molecule, how does the “fluorescence, % of fluorescein” value read?
**A.** -0.0867%

**Q.** For `O=C(O)c1cccc(Cl)n1`, which “fluorescence, % of fluorescein” value is on record?
**A.** -0.0092%

**Q.** With `CC(CN(C)C)CN1c2ccccc2CCc2ccccc21` (stereo not given) as the molecule, how does the fluorescence, % of fluorescein read?
**A.** 0.0583% [at 18.6 µM]

**Q.** Which “fluorescence, % of fluorescein” value does the source give for `NCCCCCCNCCCCCCN` here?
**A.** 0.0058%

**Q.** For `CCN(CC)CCSC(=O)C(c1ccccc1)c1ccccc1`, which Potency is on record?
**A.** inactive

**Q.** With `CC(C)(c1cc(Br)c(O)c(Br)c1)c1cc(Br)c(O)c(Br)c1` as the molecule, how does the Potency read?
**A.** inactive

**Q.** Which “fluorescence, % of fluorescein” value does the source give for `CN(C)CCCN1c2ccccc2Sc2ccc(C(F)(F)F)cc21` here?
**A.** -0.0144% [at 46 µM]

**Q.** Which Potency does the source give for `CCOC(=O)N1CCC(=C2c3ccc(Cl)cc3CCc3cccnc32)CC1` here?
**A.** inactive

**Q.** With `Cc1cc(Nc2ccc(O)cc2)ccc1N` as the molecule, how does the “fluorescence, % of fluorescein” value read?
**A.** -0.0174%

**Q.** For `CC(C)=C1CC[C@@H](C)CC1=O`, which “fluorescence, % of fluorescein” value is on record?
**A.** 0.028%

**Q.** For `Cc1oc(-c2ccccc2)nc1CCOc1ccc(C[C@H](Nc2ccccc2C(=O)c2ccccc2)C(=O)O)cc1`, which “fluorescence, % of fluorescein” value is on record?
**A.** 0.0039%

**Q.** Which Potency does the source give for `CN(C)CCCN1c2ccccc2CCc2ccccc21` here?
**A.** inactive

**Q.** With `CCO[Si](CCCSSSSCCC[Si](OCC)(OCC)OCC)(OCC)OCC` as the molecule, how does the “fluorescence, % of fluorescein” value read?
**A.** 0.0648%

**Q.** With `O=C1c2c(O)ccc(O)c2C(=O)c2c(NCCNCCO)ccc(NCCNCCO)c21` as the molecule, how does the fluorescence, % of fluorescein read?
**A.** 0.0058% [at 18.6 µM]

**Q.** Which “fluorescence, % of fluorescein” value does the source give for `CCC(C)(C)c1cc(O)c(C(C)(C)CC)cc1O` here?
**A.** 0.0216%

**Q.** With `Cc1c(C(=O)O)cccc1[N+](=O)[O-]` as the molecule, how does the “fluorescence, % of fluorescein” value read?
**A.** -0.0788% [at 95.7 µM]

**Q.** Which “fluorescence, % of fluorescein” value does the source give for `NC(=O)c1ccccc1N` here?
**A.** -0.007%

**Q.** Which Potency does the source give for `C=C(c1ccc(C(=O)O)cc1)c1cc2c(cc1C)C(C)(C)CCC2(C)C` here?
**A.** inactive

**Q.** With `Nc1cc(Cl)c([N+](=O)[O-])cc1O` as the molecule, how does the “fluorescence, % of fluorescein” value read?
**A.** 0.0024%

**Q.** For `CCCOc1sc(C(=O)N2CCC(c3cc(CN)ccc3F)CC2)c(C)c1Br`, which “fluorescence, % of fluorescein” value is on record?
**A.** 0.0316%

**Q.** Which “fluorescence, % of fluorescein” value does the source give for `O=C(c1ccccc1)c1cc(Cl)ccc1O` here?
**A.** -0.0111%

**Q.** With `Cc1c(C)n(Cc2ccccc2)c2ccc(C(=O)OCCN(C)C)cc12` as the molecule, how does the “fluorescence, % of fluorescein” value read?
**A.** 0.0388% [at 46 µM]

**Q.** With `C(=C/c1ccccc1)/c1ccccc1` as the molecule, how does the “fluorescence, % of fluorescein” value read?
**A.** -0.114% [at 95.7 µM]

**Q.** Which “fluorescence, % of fluorescein” value does the source give for `O=C(Nc1ccc(Cl)c(Cl)c1)c1cc(Cl)cc(Cl)c1O` here?
**A.** -0.0468%

**Q.** Which “fluorescence, % of fluorescein” value does the source give for `CCCCCCCCCCCCCCCC` here?
**A.** -0.0061%

**Q.** Which “fluorescence, % of fluorescein” value does the source give for `O[C@@H](c1cc(C(F)(F)F)nc2c(C(F)(F)F)cccc12)[C@H]1CCCCN1` here?
**A.** -0.0714% [at 46 µM]

**Q.** For `Oc1ccc(-c2ccc(O)cc2)cc1`, which “fluorescence, % of fluorescein” value is on record?
**A.** 0.0107%

**Q.** Which fluorescence, % of fluorescein does the source give for `Clc1ccc(C(Cn2ccnc2)OCc2c(Cl)cccc2Cl)c(Cl)c1` (stereo not given) here?
**A.** 0.16% [at 18.6 µM]

**Q.** For `CC(C)c1cccc(C(C)C)c1N1C(=O)c2ccc(O)cc2C1=O`, which “fluorescence, % of fluorescein” value is on record?
**A.** 0.424%

**Q.** For `O=C(Nc1ccc(Cl)cc1)Nc1ccc(Cl)c(C(F)(F)F)c1`, which “fluorescence, % of fluorescein” value is on record?
**A.** -0.0114% [at 46 µM]

**Q.** Which Potency does the source give for `Clc1ccc(C(c2ccccc2Cl)C(Cl)Cl)cc1` (stereo not given) here?
**A.** inactive

**Q.** Which “fluorescence, % of fluorescein” value does the source give for `CC(=O)OC(OC(C)=O)c1ccc([N+](=O)[O-])o1` here?
**A.** 0.386% [at 95.7 µM]

**Q.** For `O=C1Nc2ccc(Cl)cc2[C@@](C#CC2CC2)(C(F)(F)F)O1`, which “fluorescence, % of fluorescein” value is on record?
**A.** -0.0141% [at 46 µM]

**Q.** With `N#CSCSc1nc2ccccc2s1` as the molecule, how does the “fluorescence, % of fluorescein” value read?
**A.** 0.0758%

**Q.** With `Cc1cc2c(C(C)C)c(O)c(O)c(C=O)c2c(O)c1-c1c(C)cc2c(C(C)C)c(O)c(O)c(C=O)c2c1O` as the molecule, how does the “fluorescence, % of fluorescein” value read?
**A.** 0.0497% [at 46 µM]

**Q.** For `COc1cc(C(=O)NS(=O)(=O)c2ccccc2C)ccc1Cc1cn(C)c2ccc(NC(=O)OC3CCCC3)cc12`, which “fluorescence, % of fluorescein” value is on record?
**A.** 0.0285% [at 46 µM]

**Q.** Which “fluorescence, % of fluorescein” value does the source give for `Cc1cccc(Br)c1` here?
**A.** -0.0476%
